Measured values from PubChem BioAssay (EPA / NIEHS).
Inconclusive results are not listed. A structure can be active in one record and inactive in another. Active and inactive are the calls of the source. The calls were made as follows, unless noted: active = hit-call score of the fitted dose curve at least 0.9, where 1 is the maximum; inactive = score below 0.9.

Key:
[1] = APR_HepG2_CellCycleArrest_1hr: Apredica 1-hour HepG2 Assay for Cell Cycle Arrest (AID 2282666); conditions: high-content imaging, actives raise or lower the signal
Summary of the method: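 HepG2 cells exposed for 1 h to 0.39–200 uM compound (0.5% DMSO). Fixed, Hoechst-stained nuclei imaged by ArrayScan; DNA content quantified by Cell Cycle analysis; bidirectional fit against DMSO.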

[2] = ACEA_ER_80hr: ACEA Biosciences xCELLigence Real-Time Cell Analysis on Estrogen Receptor Agonism for Proliferation (AID 2282667; active = hit-call score of the fitted dose curve at least 0.9, where 1 is the maximum); conditions: T47D proliferation, impedance (xCELLigence), 80 h
Summary of the method: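 Estrogen-driven proliferation is captured as electrode impedance in T47D cells 80 h after compound addition. Test articles ran at 8 concentrations, 1:4 dilutions from 100 uM final, in two replicate plates.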

[3] = APR_HepG2_MicrotubuleCSK_1hr: Apredica 1-hour HepG2 Assay for Microtubule CSK Stabilty (AID 2282669); conditions: HepG2 microtubule cytoskeleton imaging, actives raise or lower the signal
Summary of the method: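 HepG2 cells exposed 1 h to 0.39–200 uM compound (0.5% DMSO, duplicates), then formaldehyde-fixed, permeabilized and immunostained for alpha-tubulin with Hoechst nuclei. Imaged by ArrayScan high-content analysis; bidirectional fit versus DMSO.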

[4] = APR_HepG2_NuclearSize_1hr: Apredica 1-hour HepG2 Assay for Nuclear Size (AID 2282670); conditions: high-content imaging, actives raise or lower the signal
Summary of the method: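 HepG2 cells dosed 1 hr with 0.39–200 uM compound (0.5% DMSO), formaldehyde-fixed, Hoechst 33342-stained and imaged at 20x; nuclear diameter from nuclear stain, fitted bidirectionally against DMSO.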

[5] = APR_HepG2_MitoticArrest_1hr: Apredica 1-hour HepG2 Assay for Mitotic Arrest (AID 2282672); conditions: high-content imaging, actives raise or lower the signal
Summary of the method: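 HepG2 cells exposed 1 hr to compounds at 0.39–200 uM (0.5% v/v DMSO final), then fixed in 3.7% formaldehyde and immunostained for phospho-histone H3 with Hoechst 33342. Mitotic arrest scored by automated fluorescence imaging, fitted bidirectionally versus DMSO.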

[6] = APR_HepG2_MitoMass_1hr: Apredica 1-hour HepG2 Assay for Mitochondrial Mass (AID 2282674); conditions: high-content imaging, actives raise or lower the signal
Summary of the method: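 HepG2 cells dosed 1 hr with 0.39-200 uM compound (0.5% DMSO), duplicate wells. Mitochondria stained with 250 nM MitoTracker Red CMXRos for 30 min before formaldehyde fixation, imaged at 20x by ArrayScan; bidirectional fit versus DMSO.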

[7] = APR_HepG2_MitoMembPot_1hr: Apredica 1-hour HepG2 Assay for Mitochondrial Membrane Potential (AID 2282675); conditions: imaging, actives raise or lower the signal
Summary of the method: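 HepG2 cells dosed 1 hour with 0.39–200 uM compound in duplicate, 0.5% DMSO final. MitoTracker Red CMXRos (250 nM, 30 min) loaded before formaldehyde fixation; fluorescence quantified by high-content imaging, bidirectional fitting versus DMSO.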

[8] = APR_HepG2_CellCycleArrest_24hr: Apredica 24-hour HepG2 Assay for Cell Cycle Arrest (AID 2282905); conditions: imaging, actives raise or lower the signal;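 also: cell cycle arrest scored as ratio of 2N to 4N nuclear DNA content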
Summary of the method: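 Compounds at 0.39–200 uM (0.5% DMSO) for 24 h, then fixed and Hoechst 33342 stained. Cell-cycle analysis of nuclear DNA content by high-content imaging, fitted bidirectionally versus DMSO.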

[9] = APR_HepG2_NuclearSize_24hr: Apredica 24-hour HepG2 Assay for Nuclear Size (AID 2282907); conditions: high-content imaging, actives raise or lower the signal
Summary of the method: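 HepG2 cells exposed 24 h to compounds at 0.39–200 uM (0.5% DMSO), fixed, Hoechst 33342 stained and imaged at 20x; nuclear diameter measured by automated image analysis, fitted bidirectionally against DMSO controls.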

[10] = APR_HepG2_CellLoss_24hr: Apredica 24-hour HepG2 Assay for Cell Loss (AID 2282908); conditions: high-content imaging;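 as to AC50: fit in both directions so a hit may be cell loss or gain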
Summary of the method: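 HepG2 cells exposed 24 hr to 0.39–200 uM compound in duplicate at 0.5% v/v final DMSO. Cells fixed in 3.7% formaldehyde and Hoechst 33342-stained. Cell number came from nuclear imaging at 20x. Bidirectional fit versus DMSO.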

[11] = APR_HepG2_MicrotubuleCSK_24hr: Apredica 24-hour HepG2 Assay for Microtubule CSK Stabilty (AID 2282909); conditions: HepG2 microtubule cytoskeleton imaging, actives raise or lower the signal
Summary of the method: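 HepG2 cells were treated 24 hr with compound at 0.39–200 uM in duplicate (0.5% DMSO final), then fixed and permeabilized. Alpha-tubulin immunofluorescence was imaged by high-content microscopy, with bidirectional fitting against DMSO and taxol as positive control.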

[12] = APR_HepG2_MitoMembPot_24hr: Apredica 24-hour HepG2 Assay for Mitochondrial Membrane Potential (AID 2282911); conditions: imaging, actives raise or lower the signal
Summary of the method: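 Mitochondrial dye uptake (MitoTracker Red CMXRos, 250 nM, 30 min pre-fixation) in HepG2 after 24 hr compound exposure, 0.39–200 uM; ArrayScan images at 20x, activity fitted in both directions relative to DMSO.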

[13] = APR_HepG2_MitoMass_24hr: Apredica 24-hour HepG2 Assay for Mitochondrial Mass (AID 2282912); conditions: high-content imaging, actives raise or lower the signal
Summary of the method: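 HepG2 cells exposed 24 hr to 0.39–200 uM compound, 0.5% v/v DMSO, in duplicate. Stained before fixation with 250 nM MitoTracker Red CMXRos for 30 min, then imaged at 20x with Hoechst nuclei. Fitted in both directions against DMSO.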

[14] = APR_HepG2_p53Act_24hr: Apredica 24-hour HepG2 Assay for p53 Activation (AID 2282913); conditions: high-content imaging, actives raise or lower the signal;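 also: p53 protein immunofluorescence averaged per cell in HepG2 with Hoechst nuclei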
Summary of the method: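 Following 24 hr dosing of HepG2 at 0.39–200 uM, the cells undergo formaldehyde fixation, Triton permeabilization and multiplexed antibody labeling that includes p53 (Cy5). Signal from the imaging is referenced to DMSO solvent controls.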

[15] = APR_HepG2_CellCycleArrest_72hr: Apredica 72-hour HepG2 Assay for Cell Cycle Arrest (AID 2282914); conditions: high-content imaging, actives raise or lower the signal
Summary of the method: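 Using multiplexed high-content imaging, HepG2 nuclei stained with Hoechst 33342 (2 ug/mL) were analysed for DNA content after fixation and permeabilization. Treatment lasted 72 hr across 0.39–200 uM in duplicate with final DMSO 0.5% v/v; DMSO served as negative control.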

[16] = APR_HepG2_CellLoss_1hr: Apredica 1-hour HepG2 Assay for Cell Loss (AID 2282668); conditions: high-content imaging;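 also: curves fitted both ways against DMSO so gain or loss of cells counts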
Summary of the method: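 HepG2 cells were treated for 1 h with compound at 0.39–200 uM, in duplicate, in 0.5% DMSO. After formaldehyde fixation, Hoechst 33342-stained nuclei were imaged on an ArrayScan to count cells. Data were fitted bidirectionally versus DMSO.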

[17] = APR_HepG2_StressKinase_1hr: Apredica 1-hour HepG2 Assay for Stress Kinase (AID 2282906); conditions: HepG2 stress kinase (phospho-c-Jun) imaging, actives raise or lower the signal
Summary of the method: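 HepG2 cells dosed 0.39-200 uM (0.5% DMSO) for 1 h, then formaldehyde-fixed. Stress kinase read by phospho-c-Jun immunofluorescence using high-content imaging; bidirectional fit vs DMSO.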

[18] = APR_HepG2_P-H2AX_1hr: Apredica 1-hour HepG2 Assay for H2AX Phosphorylation (AID 2282673); conditions: high-content imaging, actives raise or lower the signal
Summary of the method: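 HepG2 dosed 1 hr at 0.39-200 uM (0.5% DMSO final), duplicate. Fixed in 3.7% formaldehyde, Triton permeabilized, immunostained for phospho-histone H2A.x (1:200) with Hoechst 33342; ArrayScan 20x imaging, bidirectional fit vs DMSO.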

[19] = APR_HepG2_MitoticArrest_24hr: Apredica 24-hour HepG2 Assay for Mitotic Arrest (AID 2282910); conditions: high-content imaging, actives raise or lower the signal
Summary of the method: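 Compounds are dosed onto HepG2 cells across ten concentrations up to 200 uM for 24 hr. Cells are then fixed in 3.7% formaldehyde, permeabilised, and labelled for phospho-histone H3 and nuclei; images are scored by cell cycle analysis and fitted bidirectionally relative to DMSO.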

Measured: AC50

COC(=O)N(OC)c1ccccc1COc1ccn(-c2ccc(Cl)cc2)n1
active: [7] 0.0634 µM | [10] 3.37 µM | [11] 6.07 µM | [12] 0.332 µM
not listed: [16] | [17] | [18] | [19]
inactive: all other assays above

COc1nc(C)nc(NC(=O)NS(=O)(=O)c2ccccc2Cl)n1
not listed: [2] | [6] | [17] | [18] | [19]
inactive: all other assays above

Cc1ccc(-c2c(Cl)nc(C#N)n2S(=O)(=O)N(C)C)cc1
active: [2] 10.5 µM | [7] 100 µM | [12] 78.1 µM
not listed: [6] | [16] | [17] | [18] | [19]
inactive: all other assays above

O=C(Nc1ccccc1)Nc1ccnc(Cl)c1
active: [7] 99.5 µM | [8] 69.9 µM | [10] 84.3 µM | [11] 84.5 µM | [13] 108 µM | [15] 37.2 µM
not listed: [6] | [16] | [18] | [19]
inactive: all other assays above

CON(C)C(=O)Nc1ccc(Cl)c(Cl)c1
active: [8] 31.2 µM | [12] 28.9 µM
not listed: [6] | [16] | [17] | [18] | [19]
inactive: all other assays above

CNC(=O)ON=CC(C)(C)SC
not listed: [16] | [17] | [18] | [19]
inactive: all other assays above

CS/C(C)=N/OC(=O)N(C)SN(C)C(=O)O/N=C(\C)SC
active: [2] 0.164 µM | [5] 29.7 µM | [10] 47.4 µM
not listed: [6] | [16] | [18] | [19]
inactive: all other assays above

OC(c1ccc(Cl)cc1)(c1cncnc1)c1ccccc1Cl (configuration not stated)
active: [10] 108 µM | [11] 84.9 µM | [12] 31.5 µM
not listed: [6] | [16] | [17] | [19]
inactive: all other assays above

O=C(O)COc1nc(Cl)c(Cl)cc1Cl
not listed: [6] | [16] | [17] | [18] | [19]
inactive: all other assays above

COC(=O)c1ccccc1C(=O)OC
not listed: [16] | [17] | [18] | [19]
inactive: all other assays above

COC(=O)C=C(C)OP(=O)(OC)OC
not listed: [6] | [16] | [17] | [18]
inactive: all other assays above

COC(=O)C(C)Oc1ccc(Oc2ccc(Cl)cc2Cl)cc1 (configuration not stated)
active: [12] 129 µM
inactive: [1] | [16] | [3] | [4] | [5] | [7] | [8] | [9] | [10] | [11] | [12] | [13] | [14] | [15]

CCCCC(CC)COC(=O)c1ccccc1C(=O)OCC(CC)CCCC (configuration not stated)
not listed: [16] | [17] | [18]
inactive: all other assays above
